# Data: PubChem BioAssay (EPA / NIEHS)
# The source made the active and inactive calls. How the source made its calls: active means hit-call score of the fitted dose curve at least 0.9, where 1 is the maximum; inactive means score below 0.9.
# Read-out: Alkaline Phosphatase, Placental (ALPP) gene, ALPP (gene 250)
# Experiment: LTEA_HepaRG_ALPP: Life Technologies and Expression Analysis (LTEA) Assay for Alkaline Phosphatase, Placental (ALPP) gene using HepaRG (AID 2283468);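 on AC50: ALPP transcript by TaqMan qRT-PCR normalized to ACTB GAPDH and POLR2A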
# Settings: mRNA level, 48 h; actives raise or lower the signal
# Protocol: LTEA_HepaRG is a cell based, multiplexed-readout assay that uses HepaRG, a human liver cell line, with measurements taken at 48 hours after chemical dosing on a 96-well plate.LTEA_HepaRG_ALPP is one of 102 assay component(s) measured in the LTEA HepaRG cell culture assay. It is a marker of Cell proliferation, survival, death.Data from the assay component LTEA_HepaRG_ALPP was analyzed into 1 endpoint. This assay endpoint, LTEA_HepaRG_ALPP, was analyzed with bidirectional fitting relative to DMSO as the negative control and baseline of activity. Using a type of inducible reporter, measures of mRNA induction for gain or loss-of-signal activity can be used to understand regulation of transcription factor activity. To generalize the intended target to other relatable targets, this assay endpoint is annotated to the phosphatase intended target family, where the subfamily is Cell proliferation, survival, death.
# A total of 1060 chemcials from the ToxCast library were tested in eight-point concentration-response experiments. Cell culture and cytotoxicity assays were conducted at Thermo Fisher Scientific's Custom Services facility (Madison, WI). A single lot of human HepaRG cells (Thermo Fisher Scientific, Frederick, MD) was used for the cell culture experiments. 96-well format collagen type I coated plates of human HepaRG cells were prepared using established methods. Briefly, cryopreserved HepaRG cells were thawed, plated at a density of approximately 100,000 cells/well in HepaRG Thaw, Plate, and General Purpose media (HPRG770, Thermo Fisher Scientific), and incubated for 48 hours. 0.5% DMSO was selected as vehicle control to balance the requisite need of DMSO in HepaRG cultures to maintain differentiation (for example, baseline metabolism, proportions of hepatocytes vs. cholangiocytes), while enabling further hepatic receptor pathway activation (for example, PXR and CAR) in response to chemical exposure. 48 hours after plating, the culture medium was replaced with HepaRG Serum-Free Incudtion Media. Cells were exposed to each test chemical in duplicate and maintained in CO2 incubators for another 48 hours. Chemical plates were thawed to room temperature and 200x concentrations of treatment groups were prepared. 8-point conentration-reponse curves were made with the highest exposure at 100 uM, followed by half-log dilutions, all in 0.5% DMSO. Each test plate contained variouse controls, induction positive controls (1mM phenobarbital), cytotoxicity positive controls ([…] aflatoxin B1), vehicle controls (0.5% DMSO), and total lysis controls (0.5% DMSO). Cell morphology images were taken using an Essen IncuCyte FLR automated microscope, with six 96-well plates imaged in about 24 minutes. Images were captured and exported and JPEG files. Spent culture media was transfered to black-well plates for the LDH assay, and remaining media was sorted at -80 C for later use. Cells were treated with RLT buffer and frozen until shipped for gene expression analysis. Total RNA was isolated from the cell suspension in 75 uL of Buffer RLT (Qiagen, Germantown, MD 20874) by Quintiles/Expression Analysis (Durham, NC) using a custom isolation procedure. Total RNA from each plate well was transferred to a preamplification plate. Fluidigm's 96.96 Dynamic ArrayTM (Fluidigm, Amsterdam, the Netherlands) technology was used for gene expression analyses by quantitative reverse transcription polymerase chain reaction (qRT-PCR, performed by Quintiles/Expression Analysis, Durham, NC)89. Standard TaqManTM Assays (Applied Biosystems/ThermoFisher Scientific, Foster City, CA) were used to assess the expression of 93 genes selected based on their selectivity and sensitivity to important hepatic receptors known to be modulated by environmental chemicals; importance in human hepatocyte functionality; and hepatotoxicity. […]
SMILES,outcome,AC50
Nc1ccc([N+](=O)[O-])cc1,inactive,
CCCCCCCCCCCCCN1CC(C)OC(C)C1 (stereo not given),inactive,
COc1cc(C=O)cc2c1[C@H](COC(N)=O)[C@]1(OC(C)=O)ON2C[C@H]2[C@@H]1N2C(C)=O,inactive,
CCCCOC(=O)c1ccccc1C(=O)OCc1ccccc1,inactive,
CCCCCCCCOC(=O)c1ccc(C(=O)OCCCCCCCC)c(C(=O)OCCCCCCCC)c1,inactive,
O=C(N[C@H](c1ccccc1)[C@@H]1CN2CCC1CC2)c1c(Cl)ccc(C(F)(F)F)c1Cl,,11.8 µM (active)
COC(=O)c1ccccc1N,inactive,
CC(C)(OOC(C)(C)c1ccccc1)c1ccccc1,inactive,
CN(C)C(=O)Nc1ccc(Cl)cc1,inactive,
CC(C)N(Cc1ccccc1)C(=O)C(C)(C)C,inactive,
CCCCCCCCn1sccc1=O,inactive,
Cn1cc(-c2ccccc2)c(=O)c(-c2cccc(C(F)(F)F)c2)c1,,50 µM (active)
OCCCBr,inactive,
CC(C)(C)OOC(C)(C)CCC(C)(C)OOC(C)(C)C,inactive,
N#CC(Br)(Br)C(N)=O,inactive,
Cc1cccc(N)c1N,inactive,
CCC[CH2][Sn]([Cl])([CH2]CCC)[CH2]CCC,,3.79 µM (active)
Oc1ccccc1Cl,inactive,
c1ccc(N=Nc2ccccc2)cc1,inactive,
CC(C)(O)c1cnn2c(-c3ccc(F)c(-c4c(F)cccc4C#N)c3)cnc2n1,inactive,

SMILES,outcome,AC50
c1ccc2c(c1)-c1cccc3cccc-2c13,inactive,
[Cl-].[Cl-].[Hg+2],inactive,
c1ccc2c(c1)oc1ccccc12,inactive,
CCCSC(=O)N(CCC)CCC,inactive,
c1ccc(NNc2ccccc2)cc1,inactive,
C[C@]12C=CC3=C4CCC(=O)C=C4CC[C@H]3[C@@H]1CC[C@@H]2O,,24.4 µM (active)
Cc1cc(N=Nc2ccccc2C)ccc1N,,12.6 µM (active)
Nc1ccc(Oc2ccc(N)cc2)cc1,inactive,
Oc1ccc2ccc3cccc4ccc1c2c34,inactive,
CNC(=O)Oc1cccc2c1OC(C)(C)C2,inactive,
OCCCl,inactive,
c1ccc(C2CO2)cc1 (stereo not given),inactive,
CC(C)(C)OOC(=O)c1ccccc1,inactive,
C[N+](C)(C)CC1CO1 (stereo not given),inactive,
CCCCCOC(=O)c1ccccc1C(=O)OCCCCC,inactive,
ClCCOCCCl,inactive,
Nc1ccc(N=Nc2ccccc2)cc1,inactive,
COC(=O)Nc1nc2ccccc2[nH]1,inactive,
O=[N+]([O-])C(Br)(CO)CO,inactive,
CN(C)[C@@H]1C(=O)C(C(N)=O)=C(O)[C@@]2(O)C(=O)C3=C(O)c4c(O)cccc4[C@@](C)(O)[C@H]3C[C@@H]12,inactive,
